# NPC1 promoter act: NPC1 promoter activation; Potency, µM (highest dose often 9.22 µM), inactives show at the highest dose activation, usual class: activators; Huh7 NPC1 promoter luciferase reporter, 24 h; AID 485313; 2.4% of 320,000 active; also: % of control where 0% means no effect; nearly all actives have a fitted effect of over 60% in size
#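 Huh7 reporter cells (NPC1 promoter driving luciferase) are dosed with compound for 24 h at 37 °C, 5% CO2; luciferase detection reagent is then added and luminescence measured after 10 min at ambient temperature.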
# SMN2 splice up: enhancers of SMN2 splice variant expression; HEK293 SMN2-luciferase splicing reporter, luminescence, 30-36 h; Potency, µM (series often up to 46.1 µM), for the others: top-dose activity change, positive = activation, hits mostly activators; 2.8% of 210,000 active; AID 1458; also: % of control where 0% means no effect; nearly all actives have a fitted effect of over 55% in size
#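 HEK293 cells carry an SMN2 minigene-luciferase reporter in which exon 7 inclusion puts luciferase in frame. Cells were seeded at 2000 cells/well, attached for 10-12 hours, then exposed to compounds for 30-36 hours at 37C before ONE-Glo luminescence.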
# ELG1 genotox: genotoxicity induction in ELG1-luciferase HEK293T cells; Potency, µM (top dose mostly 46 µM), without a hit: at the highest dose activity change, positive = activation, most hits filed as activators; AID 504466; 1.3% of 330,000 active; HEK293T ELG1-luciferase reporter, luminescence, 16 h; also: % of control where 0% means no effect; nearly all actives have a fitted effect of over 60% in size
#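 16 hr compound incubation (37 °C, 5% CO2) of HEK293T cells carrying luciferase-tagged ELG1; luciferase then measured by ONE-Glo luminescence after 30 min at RT.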
# Rab9 prom act: activators of Rab9 promoter. Huh7 Rab9 promoter-luciferase reporter, luminescence, 24 h. Potency, µM (titrated, usually from 9.22 µM), inactives show top-dose activation, negative = inhibition, actives largely listed as activators. 2.8% of 320,000 active. AID 485297; also: % of control where 0% means no effect; nearly all actives have a fitted effect of over 60% in size
#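 Quantitative HTS format; Huh7 Rab9-luciferase reporter cells (1500/well) receive compound 2 h post-plating, incubate 24 h at 37 °C, then get luciferase reagent for 10 min before luminescence reading.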
# FLuc counter: inhibits or activates purified firefly luciferase, miR-21 counter-screen. P08659. purified FLuc, Km substrates, luminescence inhibition. Potency, µM (titrated, usually from 57.5 µM), without a hit: at the highest dose activity change, negative = inhibition, usual class: inhibitors. 6.9% of 360,000 active. AID 588342;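 also: plate controls were vehicle for no effect and reference inhibitor for full effect; nearly all actives have a fitted effect of over 55% in size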
# Target sequence (P08659 whole entry, looked up): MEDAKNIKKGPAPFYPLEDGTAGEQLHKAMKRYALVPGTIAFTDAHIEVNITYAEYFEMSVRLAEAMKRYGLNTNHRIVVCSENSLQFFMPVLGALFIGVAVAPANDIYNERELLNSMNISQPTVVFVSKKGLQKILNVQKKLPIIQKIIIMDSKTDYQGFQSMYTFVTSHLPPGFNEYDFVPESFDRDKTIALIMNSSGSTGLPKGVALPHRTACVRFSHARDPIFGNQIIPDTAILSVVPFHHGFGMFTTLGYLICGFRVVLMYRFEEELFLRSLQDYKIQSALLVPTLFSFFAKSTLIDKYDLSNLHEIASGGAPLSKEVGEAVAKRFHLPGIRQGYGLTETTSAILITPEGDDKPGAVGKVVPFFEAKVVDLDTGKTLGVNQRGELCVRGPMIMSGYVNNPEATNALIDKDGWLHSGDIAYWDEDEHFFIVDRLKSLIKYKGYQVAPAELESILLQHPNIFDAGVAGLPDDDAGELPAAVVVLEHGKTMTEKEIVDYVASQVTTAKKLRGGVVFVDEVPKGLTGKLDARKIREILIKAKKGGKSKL
#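 Purified P. pyralis luciferase, 10 nM final, with Km-level 10 uM D-luciferin and 10 uM ATP in 50 mM Tris acetate pH 7.5, 10 mM Mg acetate, 0.01% Tween-20, 0.05% BSA; 6-point qHTS titration about 60 µM downward; luminescence read.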
# Active calls of the source: *; ? = inconclusive; / = no result shown; [ ] = dose if it differs, or a comment. This is a sample that favours compounds with a hit; in the whole collection about 7.4% have one here. Calls follow the shape of the dose curve; as a rule, active = well fitted curve in the direction sought with a large enough effect; inconclusive = small, poorly fitted or top-dose-only effect, or another doubt; inactive = no such curve, though single readings can be large; an effect the other way counts as inactive or inconclusive. Potency is read from the fitted curve at half-maximal effect.
SMILES,NPC1 promoter act,SMN2 splice up,ELG1 genotox,Rab9 prom act,FLuc counter
COc1cc(O)c2c(=O)c3c(O[C@H]4O[C@@H](CO)[C@H](O)[C@@H](O)[C@@H]4O)ccc(O)c3oc2c1,/,/,1%,/,/
COc1ccc(OC)c(C2Nc3nc4ccccc4n3C(C)=C2C(=O)Nc2ccc(C)cc2C)c1 (stereo unspecified),-7%,7.9µM*,1%,-6%,6%
CCOc1ccc(-c2nc(SCC(=O)NC3CCCC3)c(-c3ccccc3)[nH]2)cc1OC,/,-85%,/,/,24µM*
CC1(C)CC(=O)C2=C(C1)Nc1ccccc1N=C2,-1%,?,11%,-3%,6.7µM*
CCCCOc1ccc(C(=O)Nc2ccc(S(=O)(=O)Nc3onc(C)c3C)cc2)cc1,-7%,/,0%,-6%,17µM*
O=C(NCc1ccco1)c1ccc2c(c1)N(Cc1ccc(Cl)cc1)C(=O)c1ccccc1S2(=O)=O,/,2%,/,/,-2%
CCOC(=O)C1C(=O)C=C(c2ccc(C)cc2)CC1c1cccc([N+](=O)[O-])c1 (stereo unspecified),-4%,/,-6%,0%,11µM*
CC(C)C[C@@H](CC(=O)N[C@@H](CCC(=O)O)CC(=O)O)NC(=O)[C@@H]1CNCC[C@H]1NC(=O)C[C@@H](NC(=O)C[C@H](Cc1ccccc1)NC(=O)[C@@H]1CCCC[C@H]1N)C(C)C,/,4%,/,/,/
Oc1cccc(Nc2cc(-c3ccccc3)ncn2)c1,/,/,/,/,17µM*
CCOc1ccc(-c2cc(C(=O)NCCCn3ccnc3)c3ccccc3n2)cc1,11%,21%,-8%,19%,6µM*
N#CCCN(C(=O)CSc1ncccn1)c1ccc2c(c1)OCCO2,2%,/,-2%,-4%,3%
CC1CCN(C(=O)Cn2cc(SCC(=O)Nc3ccccc3C(F)(F)F)c3ccccc32)CC1,/,/,/,/,-13%
COC(=O)c1c(-c2cccs2)csc1NC(=O)COc1ccc(C)cc1,/,/,/,/,-18%
O=C(N/N=C/c1cccc2ccccc12)c1cccs1,5.6µM*,/,?,3.5µM*,2.1µM*
Cc1c(C(=O)NCc2ccoc2)oc2ccc3c(c12)C(=O)CC(C)(C)O3,?,16µM*,?,?,8.5µM*
CCOC(=O)c1c(C)[nH]c(CCC(=O)Nc2ccc(N(CC)CC)cc2C)c1C,/,/,/,/,-8%
COc1cc(/C=C2\SC(N)=NC2=O)cc(Br)c1O,0%,/,2%,-3%,-10%
C/C(=N\NC(=O)c1cc(C)nc2ccccc12)c1cccs1,0%,/,-2%,-9%,0%
CC(C)C[C@@H](CC(=O)N[C@H](CC(=O)N[C@@H]1CCCC[C@H]1C(=O)N[C@H](CC(=O)N[C@@H](CCC(=O)O)CC(=O)O)CC(C)C)C(C)C)NC(=O)[C@@H]1CNCC[C@H]1N,/,9%,/,/,/
COC(=O)c1c(NC(=O)Cc2cccs2)sc2c1CCC(C)C2 (stereo unspecified),21%,-1%,9%,?,17µM*
COC(=O)Nc1nnc(-c2ccc(OC)cc2)s1,2.5µM*,/,16µM*,2.8µM*,8.5µM*
O=C(N/N=C/c1c[nH]c2ccccc12)c1ccncc1,6%,6%,9%,9%,?
Cc1cc(Nc2ccccc2)n(-c2ccccc2)n1,-6%,3%,13%,-1%,1%
O=C(O)Cc1ccc(NC(=O)Nc2cccc(Cl)c2)cc1,-3%,/,3%,3%,17µM*
Cc1ccc(NC(=O)c2cc3c(s2)CCCC3)cc1S(=O)(=O)Nc1ccccc1Cl,-7%,-60%,-8%,-5%,17µM*
SMILES,NPC1 promoter act,SMN2 splice up,ELG1 genotox,Rab9 prom act,FLuc counter
O=c1c2ccccc2nc(N/N=C/c2c(O)ccc3ccccc23)n1O,-20%,-74%,0%,-30%,1.9µM*
Cc1ccc(S(=O)(=O)N(C)C)cc1NC(=O)COC(=O)CCC1CCCC1,3%,/,5%,-3%,-7%
CCOC(=O)c1sc(=NC(=O)/C=C/c2ccccc2)n(C)c1C,?,30%,15%,1.6µM*,-7%
Cc1ccc(-c2nc(-c3ccccn3)no2)cc1Cl,0.35µM*,/,?,0.32µM*,0.13µM*
Cc1ccc(C)c(N2CCN(S(=O)(=O)c3ccc(-c4cnc(C5CC5)o4)cc3)CC2)c1,/,/,/,/,-2%
O=C1NC(=S)S/C1=C\c1coc2ccccc2c1=O,5%,2%,8%,?,19µM*
Cn1/c(=N/NC(=O)c2ccccc2F)sc2ccccc21,?,?,?,2.8µM*,15µM*
COc1cc(/C=N/NC(=O)c2ccccn2)ccc1OC(=O)c1ccc(Br)cc1,?,/,?,24%,-8%
CN(C(=O)CSc1nc(-c2ccccc2)no1)c1ccc(F)cc1,/,/,/,/,-6%
C=CCNC(=O)COc1ccc(Br)cc1Cl,?,?,14%,?,17µM*
CC1=C(c2ccc(C)c(C)c2)S(=O)(=O)N(Cc2ccc(C(=O)NCc3ccc(C)cc3)cc2)C1=O,/,1%,/,/,2%
O=C(CSc1nnc(-c2cccs2)o1)OCc1ccccc1,0%,7%,-3%,-1%,-3%
O=C(Oc1ccc(Br)cc1)c1cncc(Br)c1,0%,-20%,2%,-2%,4.8µM*
O=C(CNC(=O)c1cccs1)c1ccc([N+](=O)[O-])cc1,?,?,?,2.8µM*,24µM*
COc1ccccc1C(=O)Nc1cc(-c2cccc(Br)c2)nn1-c1ccccc1,/,/,/,/,-14%
COc1ccc(OC)c2sc(N(Cc3cccnc3)C(=O)c3ccc(C(C)=O)cc3)nc12,/,/,/,/,-14%
Cc1cc(C(=O)Nc2cc(C(C)(C)C)on2)c(C)o1,?,/,?,2.8µM*,9.5µM*
COc1ccc(NC(=O)c2cc(-c3cc(C)ccc3O)n[nH]2)cc1Cl,9%,-7%,-1%,0%,-4%
CCOc1ccc(C(=O)COC(=O)c2cc(=O)[nH]c3ccccc23)cc1,-1%,/,1%,2%,1.3µM*
N#C/C(=C(/O)COC(=O)Cc1c[nH]c2ccccc12)c1nc2ccccc2[nH]1,-1%,-11%,0%,-7%,15µM*
Cc1c(/C(O)=C2/C(=O)C(=O)N(Cc3cccnc3)C2c2cccs2)cnn1-c1ccccc1 (stereo unspecified),?,-29%,?,3.5µM*,-2%[2.3 µM]
O=C(Nc1ccc(N2CCOCC2)c(Cl)c1)c1ncn[nH]1,23%,17%,2%,9%,21µM*
CCCn1c(-c2ccc(F)cc2)nc2c(N3CCN(C)CC3)nc(C)nc21,/,-11%,/,/,/
COc1ccccc1CC(=O)Nc1ccc(-c2noc(COc3cccc(C)c3C)n2)cc1,-4%,-31%,3%,-3%,6%
CCCCn1nc(NC(=O)c2cccs2)c2cc3cc(OC)ccc3nc21,-1%,9%,0%,-6%,19µM*
O=C(N/N=C/c1ccc2c(c1)OCO2)c1cccc2ccccc12,-10%,/,9%,3%,2%

# Screens: PubChem, National Center for Advancing Translational Sciences (NCATS)
